Rows were chosen to be rich in hits. Some 4.1% of all compounds tested hit in one or more screens of this group.
CSC inhib: cancer stem cell inhibition; cancer stem cell-like cells viability, luminescence; inhibition, % at 7.5 µM; actives 1.1% (n = 300,000); AID 2717; in the data active means inhibition above about 75%; inconclusive means no clear call, values can overlap the other calls; tested in HMLE shEcad cells
aSyn UTR inh: 5' untranslated region of α-synuclein, MLPCN primary screen. alpha-synuclein 5'UTR reporter, inhibitor activity. inhibition, % (tested at 7.5 µM). actives 0.82% (n = 300,000); in the data active means inhibition above about 60%; inconclusive means no clear call, values can overlap the other calls;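 further: H4 neuroglioblastoma cells stably carrying SNCA 5'UTR luciferase fusion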
Beta cell apopt: blocks beta cell apoptosis. INS-1E cytokine-induced death, ATP luminescence, 48 h; percent of positive-control rescue, neutral wells zero. actives 0.8% (n = 300,000). protection from apoptosis, % (test concentration not listed). AID 435005;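 active means Every replicate reaches about 75%, or at least half do and their mean reaches it too, limit read from the data; inconclusive means At least half of replicates reach the limit but their mean does not; inactive means Under half of replicates reach the limit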;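 further: higher means more ATP so stronger rescue from cytokine killing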
Mdm2 MdmX PPI: inhibitors of human Mdm2/MdmX interaction. actives 3% (n = 330,000). AID 485346. inhibition, % at 8 µM. SaOS-2 split-luciferase Mdm2/MdmX complementation, luminescence;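 active means inhibition of at least 50% at 8 µM in the primary screen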
Target sequence (O15151 whole entry, looked up): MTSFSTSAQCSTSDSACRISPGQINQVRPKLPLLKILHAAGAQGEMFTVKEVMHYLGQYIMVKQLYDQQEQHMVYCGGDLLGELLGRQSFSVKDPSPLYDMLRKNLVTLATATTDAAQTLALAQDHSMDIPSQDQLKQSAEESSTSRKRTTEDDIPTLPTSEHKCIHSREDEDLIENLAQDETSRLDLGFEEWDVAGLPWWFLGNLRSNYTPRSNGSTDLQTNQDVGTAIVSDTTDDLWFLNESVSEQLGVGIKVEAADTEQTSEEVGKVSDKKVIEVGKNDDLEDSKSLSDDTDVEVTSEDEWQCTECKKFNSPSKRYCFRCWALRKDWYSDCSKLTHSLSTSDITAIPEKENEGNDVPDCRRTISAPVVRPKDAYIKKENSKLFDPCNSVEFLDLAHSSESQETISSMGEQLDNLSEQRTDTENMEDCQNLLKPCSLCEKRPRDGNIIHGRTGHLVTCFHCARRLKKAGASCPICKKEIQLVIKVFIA
Target sequence (Q00987 whole entry, looked up): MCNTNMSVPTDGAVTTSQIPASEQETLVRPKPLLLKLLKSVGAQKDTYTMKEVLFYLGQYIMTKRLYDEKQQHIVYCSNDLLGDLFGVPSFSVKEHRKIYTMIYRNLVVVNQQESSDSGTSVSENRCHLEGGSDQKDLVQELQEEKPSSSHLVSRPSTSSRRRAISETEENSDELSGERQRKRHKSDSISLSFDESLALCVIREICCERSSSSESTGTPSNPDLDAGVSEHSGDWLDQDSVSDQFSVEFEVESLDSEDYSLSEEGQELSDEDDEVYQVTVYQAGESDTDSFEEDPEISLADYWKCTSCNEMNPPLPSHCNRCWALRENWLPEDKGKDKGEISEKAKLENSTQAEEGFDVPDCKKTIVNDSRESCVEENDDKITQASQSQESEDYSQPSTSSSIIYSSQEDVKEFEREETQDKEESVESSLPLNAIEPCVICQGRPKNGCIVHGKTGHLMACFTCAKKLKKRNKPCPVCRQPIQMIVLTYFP
A1 inh: inhibitors of the anti-apoptotic protein A1, read as caspase activation. actives 0.066% (n = 330,000). caspase activation, % (test concentration not listed). AID 2462. MEF A1-2A-BIM cells, Caspase-Glo 3/7 luminescence, 3 h; percent of clofoctol response, vehicle zero;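 active means over half of replicate activation scores above 10%, or exactly half above 10 with the replicate mean above 10; inconclusive means replicate mean below 10 yet half the replicates above 10; inactive means over half of replicates below 10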
Mdm2 MdmX conf: human Mdm2/MdmX binding inhibition, confirmed. inhibition, % at 8 µM. shares compounds with Mdm2 MdmX PPI. AID 489028. luminescent assay. actives 55% (n = 10,000); in the data active means inhibition above about 40%
FLuc counter: full-length luciferase inhibition in Mdm2/MdmX counter-screen | shares compounds with Mdm2 MdmX PPI | SaOS-2 full-length luciferase counterscreen, luminescence | inhibition, % at 8 µM | actives 77% (n = 6,200) | AID 504607;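 active means mean inhibition at 8 µM reaching about 37%, which flags the compound as non-specific, limit read from the data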;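 further: p53-null SaOS-2 cells with luciferase driven by a doxycycline-inducible promoter; compound on cells about two nights before reading with doxycycline added after day one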
A number is an active result.

For CCc1cc(C(=O)N(CCCOC)c2c(N)n(Cc3ccccc3)c(=O)[nH]c2=O)sc1C the results were CSC inhib inactive, aSyn UTR inh inactive, Beta cell apopt inactive, Mdm2 MdmX PPI inactive and A1 inh inactive.
Screening CCOc1ccc(Cl)cc1S(=O)(=O)N1CCC(C(=O)NCc2ccncc2)CC1 returned CSC inhib inactive, aSyn UTR inh inactive, Beta cell apopt inactive, Mdm2 MdmX PPI inactive and A1 inh inactive.
For CCCCC(=O)NC(c1ccc(N(C)C)cc1)c1ccc2cccnc2c1O (centres undefined) the results were CSC inhib 108, aSyn UTR inh 62, Beta cell apopt 94, Mdm2 MdmX PPI 75, A1 inh inactive, Mdm2 MdmX conf 86 and FLuc counter inactive.
`O=C1OC(c2ccc(F)cc2)=C/C1=C\c1ccc([N+](=O)[O-])o1` gave CSC inhib inactive, aSyn UTR inh inactive, Beta cell apopt inactive, Mdm2 MdmX PPI 74, A1 inh inactive and Mdm2 MdmX conf inactive.
CN1CCN(NC(=O)c2cc(-c3ccc(Cl)s3)nc3ccccc23)CC1 was read as CSC inhib inactive, aSyn UTR inh inactive, Beta cell apopt inactive, Mdm2 MdmX PPI inactive and A1 inh inactive.
Screening O=C(C1CCN(S(=O)(=O)c2cccc3cccnc23)CC1)N1CCCCC1 returned CSC inhib inactive, aSyn UTR inh inactive, Beta cell apopt inactive, Mdm2 MdmX PPI inactive and A1 inh inactive.
Screening COc1ccccc1N(CC(O)CN1CCOCC1)S(=O)(=O)c1ccccc1 (centres undefined) returned aSyn UTR inh inactive, Beta cell apopt inactive, Mdm2 MdmX PPI inactive and A1 inh inactive.
`CN(CC(=O)Nc1ccc(Cl)cc1)C(=O)CCC1CCCC1` gave CSC inhib inactive, aSyn UTR inh inactive, Beta cell apopt inactive, Mdm2 MdmX PPI inactive and A1 inh inactive.
CC1(C)Cc2c(sc(NC(=O)c3ccc(C(=O)c4ccccc4)cc3)c2C#N)C(C)(C)N1 was read as CSC inhib inactive, aSyn UTR inh inactive, Beta cell apopt inactive, Mdm2 MdmX PPI 52, A1 inh inactive, Mdm2 MdmX conf inactive and FLuc counter 95.
Screening O=C(CCl)c1ccc2c(c1)CCN2C(=O)C1CCCCC1 returned CSC inhib inactive, aSyn UTR inh inactive, Beta cell apopt inactive, Mdm2 MdmX PPI 97, A1 inh inactive, Mdm2 MdmX conf 53 and FLuc counter 79.
COc1cc(OC)cc(C(=O)Nc2ccc(N3CCN(C(=O)c4cccs4)CC3)cc2)c1 was read as CSC inhib inactive, aSyn UTR inh inactive, Beta cell apopt inactive, Mdm2 MdmX PPI 63, A1 inh inactive, Mdm2 MdmX conf 70 and FLuc counter 69.
CCCCN(CC)CCCNC(=S)Nc1ccc2nc(N3CCN(C)CC3)cc(C)c2c1 was read as CSC inhib inactive, aSyn UTR inh inactive, Beta cell apopt inactive, Mdm2 MdmX PPI 56.2, A1 inh inactive and Mdm2 MdmX conf inactive.
C/C(=N\Nc1ccc(F)cc1F)c1ccccc1O was read as CSC inhib inactive, aSyn UTR inh inactive, Beta cell apopt inactive, Mdm2 MdmX PPI inactive and A1 inh inactive.
O=C1NC(=S)S/C1=C/c1ccc(N2CCOCC2)o1 was read as CSC inhib inactive, aSyn UTR inh inactive, Beta cell apopt inactive, Mdm2 MdmX PPI inactive and A1 inh inactive.
For COc1cc(/C=C/C(=O)c2ccc(O)cc2)ccc1OCC#N the results were CSC inhib inactive, aSyn UTR inh inactive, Beta cell apopt inactive, Mdm2 MdmX PPI 87.1, A1 inh inactive, Mdm2 MdmX conf 78.0 and FLuc counter inactive.
For COc1ccc2c(c1)c1ccc3c(c1n2C)C(=O)C=CC3=O the results were Mdm2 MdmX PPI 93, Mdm2 MdmX conf 74 and FLuc counter 58.
Screening CCCN(CCC)CCCNC(=S)Nc1ccc2nc(N3CCCC3)cc(C)c2c1 returned CSC inhib inactive, aSyn UTR inh inactive, Beta cell apopt inactive, Mdm2 MdmX PPI 78.4, A1 inh inactive, Mdm2 MdmX conf 45.4 and FLuc counter 62.6.
CN1CC(c2ccccc2)C2(SC(=S)N(Cc3ccco3)C2=O)C12C(=O)Nc1ccccc12 (centres undefined) was read as CSC inhib 104, aSyn UTR inh inactive, Beta cell apopt inactive, Mdm2 MdmX PPI 76, A1 inh inactive, Mdm2 MdmX conf 54 and FLuc counter 51.
`Cn1c(=O)[nH]c(=O)c2c1nc(SCC(O)CCl)n2Cc1ccccc1` (centres undefined) gave CSC inhib inactive, aSyn UTR inh inactive, Beta cell apopt inactive, Mdm2 MdmX PPI inactive and A1 inh inactive.
O=C(Nc1ccc2nc3n(c(=O)c2c1)CCCC3)c1ccccc1F was read as CSC inhib inactive, aSyn UTR inh inactive, Beta cell apopt inactive, Mdm2 MdmX PPI inactive and A1 inh inactive.
CSc1sc(C(=O)NCC2CC2)cc1S(=O)(=O)C(C)C was read as CSC inhib inactive, aSyn UTR inh inactive, Beta cell apopt inactive, Mdm2 MdmX PPI inactive and A1 inh inactive.
Screening Cc1ccccc1OCC1Cn2c(nc3c2c(=O)n(C)c(=O)n3C)O1 (centres undefined) returned CSC inhib inactive, aSyn UTR inh inactive, Beta cell apopt inactive, Mdm2 MdmX PPI inactive and A1 inh inactive.
`CCc1ccc(C)[n+](CC(=O)c2cccs2)c1` gave CSC inhib inactive, aSyn UTR inh inactive, Beta cell apopt inactive, Mdm2 MdmX PPI inactive and A1 inh inactive.
COc1cc2ccccc2cc1C(=O)OCC(=O)N(CC(C)C)c1c(N)n(Cc2ccccc2)c(=O)[nH]c1=O was read as CSC inhib inactive, aSyn UTR inh inactive, Beta cell apopt inactive, Mdm2 MdmX PPI inactive and A1 inh inactive.
`O=C(Cc1c(F)cccc1Cl)NNC(=O)c1ccc(Br)s1` gave CSC inhib inactive, Beta cell apopt inactive, Mdm2 MdmX PPI inactive and A1 inh inactive.
Screening O=C(CCNC(=O)c1ccc(Br)cc1)NC1CCCc2ccccc21 (centres undefined) returned CSC inhib inactive, aSyn UTR inh inactive, Beta cell apopt inactive, Mdm2 MdmX PPI 88, A1 inh inactive, Mdm2 MdmX conf 89 and FLuc counter 46.
Screening COc1ccc(S(=O)(=O)N2c3ccccc3OCC2c2ccccc2)cc1 (centres undefined) returned CSC inhib inactive, aSyn UTR inh inactive, Beta cell apopt inactive, Mdm2 MdmX PPI 51.4, A1 inh inactive, Mdm2 MdmX conf 71.8 and FLuc counter 47.7.
Screening Cn1cc([N+](=O)[O-])c(C(=O)Nc2nc(-c3ccc(Cl)cc3)cs2)n1 returned CSC inhib 103, aSyn UTR inh 63, Mdm2 MdmX PPI 94, A1 inh inactive, Mdm2 MdmX conf 90 and FLuc counter 44.
`O=C1c2cccc3cc([N+](=O)[O-])cc(c23)C(=O)N1CCN1CCCC1` gave aSyn UTR inh 97.8, Mdm2 MdmX PPI 90.0, Mdm2 MdmX conf 95.8 and FLuc counter 52.6.
Cc1ccc(C(=O)NC(=S)Nc2cccc(-c3nc4ccccc4s3)c2)cc1 was read as CSC inhib inactive, aSyn UTR inh inactive, Beta cell apopt inactive, Mdm2 MdmX PPI inactive and A1 inh inactive.
Screening Cc1nn(Cc2ccccc2Cl)c2sc(C(=O)Nc3ccccc3N3CCOCC3)cc12 returned CSC inhib inactive, aSyn UTR inh inactive, Beta cell apopt inactive, Mdm2 MdmX PPI 55, A1 inh inactive, Mdm2 MdmX conf 61 and FLuc counter 61.
